From PubChem BioAssay AID1347056 (Sanford-Burnham Center for Chemical Genomics, 2019)
In all, about 360,000 compounds went through this assay and about 3,600 (1%) were called active.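 The calls were made as follows: active = compounds whose plate-normalised and pattern-corrected inhibition of the luciferase reporter signal at the single screening dose is 50% or more; inactive = the rest.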 This excerpt belongs to a sample that is enriched for actives.

Assay: inhibitors of TROY-driven NF-kB signaling, primary screen, Q293 LMP1-TROYcd cells, NF-kB luciferase, uHTS (AID 1347056)
Settings: Q293 LMP1-TROYcd NF-kB luciferase reporter, 4 h; at 10 µM; hits give high values

SMILES	inhibition
COc1cccc(-c2cnc3c(NC(C)=O)cc(-c4cccc(NC(C)=O)c4)cn23)c1	12.8% (inactive)
O=C(NCc1cccs1)c1cc(-c2ccccn2)nc2ccc(Br)cc12	-12.5% (inactive)
O=c1c(/C=N/O)coc2ccc(Cl)cc12	12.5% (inactive)
COc1ccc(N2CCN(C(=O)CNC(=O)c3ccc(C(C)(C)C)cc3)CC2)cc1	-17.8% (inactive)
O=C(Nc1ccc2c(c1)OCO2)C1CC1(Cl)Cl (stereo unspecified)	-31.7% (inactive)
COC(=O)[C@H](Cc1ccccc1)NC(=O)[C@@H]1C[C@H]1[C@@H](NC(=O)OCc1ccccc1)c1ccccc1	5.51% (inactive)
COC(=O)C1=C(N)Oc2cc(C)oc(=O)c2C1c1cccnc1 (stereo unspecified)	-1.83% (inactive)
CC(C)COC(=O)C1C2C=CC3(CN(C(C)c4ccc(Br)cc4)C(=O)C13)O2 (stereo unspecified)	-13.1% (inactive)
c1ccc(-c2nnc(SCc3nc4ccccc4[nH]3)o2)cc1	57.9% (active)
CCOC(=O)c1cc(C)sc1NC(=O)C1CCC1	12.2% (inactive)
Cc1ccc(C(=O)Nc2ccc3c(c2)OCCO3)cc1S(=O)(=O)N1CCOCC1	-52% (inactive)
CN(C(=O)Nc1ccc(Cl)cc1)n1cnc2ccccc2c1=O	-48.7% (inactive)
CCOc1cc(/C=N/NC(=O)OC)ccc1OCCSc1ccc(Cl)cc1	14.9% (inactive)
COc1cccc2c1C(=O)c1c(O)c3c(c(O)c1C2=O)CC(O)(C(C)=NNC(=O)c1ccc(Cl)c(Cl)c1)CC3OC1CC(N)C(O)C(C)O1 (stereo unspecified)	69.6% (active)
Cn1cnc2c1c(=O)n(Cc1ccccc1C#N)c(=O)n2C	2.82% (inactive)
Clc1ccc(Cn2ncc3c(NCc4cccnc4)ncnc32)cc1	58.7% (active)
Cc1ccc(C)c(Cn2nnc3c(=O)[nH]c(C(=O)Nc4ccc(F)cc4)nc32)c1	30.7% (inactive)
CCOC(=O)/C(C#N)=C\c1c(C)cc(C)c(COC(C)=O)c1C	-28.3% (inactive)
CCSc1nsc(NC(=O)Nc2cccc(C(C)=O)c2)n1	67.1% (active)
Cc1ccccc1NC(=O)C1CCCN(C(=O)NCc2ccccc2)C1 (stereo unspecified)	-8.74% (inactive)
COc1cccc(/C=C/c2ccc3ccccc3n2)c1OC(C)=O	54.2% (active)
CN(CC(=O)Nc1ccc(Cl)c(C(F)(F)F)c1)C(=O)CCC(=O)c1ccccc1	29.4% (inactive)
CCN(CC)CCNC(=O)c1ccc(NS(=O)(=O)c2ccc3c(c2)OCCO3)cc1	16.6% (inactive)
COc1cc2c(cc1OC)C(=O)NCC(C)(C)O2	32.5% (inactive)
COc1cccc2[nH]c(C(=O)NCCc3ccccc3)cc12	-24.7% (inactive)
Cc1cccnc1C(NC(=O)C1CCN(Cc2ccc(Cl)c(Cl)c2)CC1)c1ccc(Cl)cc1 (stereo unspecified)	4.08% (inactive)
